Hit rate of the full screen: of about 5,500 compounds, about 2,000 (36%) were called active. Inconclusive results (about 18%) are left out. Cut-off read from the data, not from the text of the source: active = normalized growth mostly below about 0.91 (no sharp cut-off); inconclusive = no clear call, values can overlap the other calls; inactive = mostly above about 0.92. Some of the results follow.
Assay: chemical genetic growth profiling, strain panel (AID 1159580);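 note: tested at 20 µM; growth read once vehicle control cultures reached saturation at 30 °C; 1 = growth at the plate median or of vehicle wells; lower values mean less growth of the strain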
Settings: growth OD

Measured: normalized growth

CO[C@H]1C[C@H](O[C@H]2[C@H](C)[C@@H](OC3O[C@H](C)C[C@H](N(C)C)[C@H]3O)[C@@H](C)C[C@]3(CO3)C(=O)[C@H](C)[C@@H](O)[C@@H](C)[C@@H](C)OC(=O)[C@@H]2C)O[C@@H](C)[C@@H]1O (some centres not stated)
inactive: S. cerevisiae deletion strains, locus YJR075W, strain HOC1, stronger effect = lower value 1.01 | S. cerevisiae deletion strains, locus YKL009W, strain mrt4, stronger effect = lower value 1 | S. cerevisiae deletion strains, locus YKL068W, stronger effect = lower value 1 | S. cerevisiae deletion strains, locus YKL085W, strain MDH1 (second series), stronger effect = lower value 0.992 | S. cerevisiae deletion strains, locus YKL085W, strain MDH1, stronger effect = lower value 0.992 | S. cerevisiae deletion strains, locus YKL160W, strain elf1, stronger effect = lower value 1.06 | S. cerevisiae deletion strains, locus YKL190W, strain CNB1, stronger effect = lower value 1 | S. cerevisiae deletion strains, locus YKR001C, strain vps1, stronger effect = lower value 1.02 | S. cerevisiae deletion strains, locus YKR026C, strain gcn3, stronger effect = lower value 1 | S. cerevisiae deletion strains, locus YKR091W, strain srl3, stronger effect = lower value 1 | S. cerevisiae deletion strains, locus YLL001W, strain dnm1, stronger effect = lower value 1.06 | S. cerevisiae deletion strains, locus YLL026W, stronger effect = lower value 1 | S. cerevisiae deletion strains, locus YLL041C, strain sdh2, stronger effect = lower value 1 | S. cerevisiae deletion strains, locus YLR027C, strain aat2, stronger effect = lower value 1.01 | S. cerevisiae deletion strains, locus YLR039C, strain RIC1, stronger effect = lower value 1.03 | S. cerevisiae deletion strains, locus YLR058C, strain SHM2, stronger effect = lower value 1.01 | S. cerevisiae deletion strains, locus YLR102C, strain apc9, stronger effect = lower value 0.984 | S. cerevisiae deletion strains, locus YLR113W, strain HOG1, stronger effect = lower value 0.995 | S. cerevisiae deletion strains, locus YLR221C, strain rsa3, stronger effect = lower value 1.03 | S. cerevisiae deletion strains, locus YLR258W, strain gsy2, stronger effect = lower value 1.03 | S. cerevisiae deletion strains, locus YLR262C, strain YPT6 (second series), stronger effect = lower value 1.02 | S. cerevisiae deletion strains, locus YLR262C, strain YPT6, stronger effect = lower value 0.956 | S. cerevisiae deletion strains, locus YLR268W, strain sec22, stronger effect = lower value 1.05 | S. cerevisiae deletion strains, locus YLR320W, strain mms22, stronger effect = lower value 1.07 | S. cerevisiae deletion strains, locus YLR330W, strain CHS5, stronger effect = lower value 1.01 | S. cerevisiae deletion strains, locus YLR342W, strain FKS1 (second series), stronger effect = lower value 1.01 | S. cerevisiae deletion strains, locus YLR342W, strain FKS1, stronger effect = lower value 1.01 | S. cerevisiae deletion strains, locus YLR357W, strain rsc2, stronger effect = lower value 1.05 | S. cerevisiae deletion strains, locus YLR370C, strain arc18, stronger effect = lower value 0.991 | S. cerevisiae deletion strains, locus YLR371W, strain rom2, stronger effect = lower value 0.985 | S. cerevisiae deletion strains, locus YLR384C, strain iki3, stronger effect = lower value 1 | S. cerevisiae deletion strains, locus YLR418C, strain cdc73, stronger effect = lower value 1.03 | S. cerevisiae deletion strains, locus YML016C, strain PPZ1, stronger effect = lower value 1 | S. cerevisiae deletion strains, locus YML032C, strain rad52, stronger effect = lower value 1.01 | S. cerevisiae deletion strains, locus YML120C, strain ndi1, stronger effect = lower value 1.02 | S. cerevisiae deletion strains, locus YML124C, strain tub3, stronger effect = lower value 1 | S. cerevisiae deletion strains, locus YMR058W, strain fet3, stronger effect = lower value 1.01 | S. cerevisiae deletion strains, locus YMR078C, strain ctf18, stronger effect = lower value 0.996 | S. cerevisiae deletion strains, locus YMR125W, strain sto1, stronger effect = lower value 1.07 | S. cerevisiae deletion strains, locus YMR129W, stronger effect = lower value 0.997 | S. cerevisiae deletion strains, locus YMR205C, strain PFK2, stronger effect = lower value 1.05 | S. cerevisiae deletion strains, locus YMR223W, strain ubp8, stronger effect = lower value 1 | S. cerevisiae deletion strains, locus YMR231W, strain pep5, stronger effect = lower value 1 | S. cerevisiae deletion strains, locus YMR263W, strain SAP30, stronger effect = lower value 1.02 | S. cerevisiae deletion strains, locus YMR307W, strain GAS1, stronger effect = lower value 0.983 | S. cerevisiae deletion strains, locus YNL067W, strain RPL9B, stronger effect = lower value 1.02 | S. cerevisiae deletion strains, locus YNL071W, strain lat1, stronger effect = lower value 1.01 | S. cerevisiae deletion strains, locus YNL128W, strain TEP1, stronger effect = lower value 1.01 | S. cerevisiae deletion strains, locus YNL153C, strain GIM3, stronger effect = lower value 1.01 | S. cerevisiae deletion strains, locus YNL183C, strain NPR1, stronger effect = lower value 0.962 | S. cerevisiae deletion strains, locus YNL209W, strain ssb2, stronger effect = lower value 1.01 | S. cerevisiae deletion strains, locus YNL233W, strain BNI4, stronger effect = lower value 1.02 | S. cerevisiae deletion strains, locus YNL248C, strain rpa49, stronger effect = lower value 1.09 | S. cerevisiae deletion strains, locus YNL250W, strain rad50, stronger effect = lower value 1.01 | S. cerevisiae deletion strains, locus YNL271C, strain bni1, stronger effect = lower value 1.01 | S. cerevisiae deletion strains, locus YNL298W, strain CLA4, stronger effect = lower value 1.01 | S. cerevisiae deletion strains, locus YNL307C, strain MCK1, stronger effect = lower value 0.982 | S. cerevisiae deletion strains, locus YNL322C, strain KRE1 (second series), stronger effect = lower value 1.02 | S. cerevisiae deletion strains, locus YNL322C, strain KRE1, stronger effect = lower value 1.01 | S. cerevisiae deletion strains, locus YNR049C, strain mso1, stronger effect = lower value 0.997 | S. cerevisiae deletion strains, locus YNR052C, strain pop2, stronger effect = lower value 0.99 | S. cerevisiae deletion strains, locus YOL006C, strain TOP1, stronger effect = lower value 1.03 | S. cerevisiae deletion strains, locus YOL012C, strain htz1 1.14 | S. cerevisiae deletion strains, locus YOL147C, strain pex11, stronger effect = lower value 0.996 | S. cerevisiae deletion strains, locus YOR001W, strain rrp6, stronger effect = lower value 0.974 | S. cerevisiae deletion strains, locus YOR061W, strain CKA2, stronger effect = lower value 1 | S. cerevisiae deletion strains, locus YOR069W, strain VPS5, stronger effect = lower value 1.01 | S. cerevisiae deletion strains, locus YOR070C, strain gyp1, stronger effect = lower value 0.999 | S. cerevisiae deletion strains, locus YOR080W, strain dia2, stronger effect = lower value 0.988 | S. cerevisiae deletion strains, locus YOR083W, strain WHI5, stronger effect = lower value 1.07 | S. cerevisiae deletion strains, locus YOR106W, strain vam3, stronger effect = lower value 1.08 | S. cerevisiae deletion strains, locus YOR136W, strain idh2, stronger effect = lower value 1.01 | S. cerevisiae deletion strains, locus YOR144C, strain elg1, stronger effect = lower value 1 | S. cerevisiae deletion strains, locus YOR184W, strain ser1, stronger effect = lower value 1.01 | S. cerevisiae deletion strains, locus YOR231W, strain MKK1, stronger effect = lower value 1 | S. cerevisiae deletion strains, locus YOR265W, strain rbl2, stronger effect = lower value 1 | S. cerevisiae deletion strains, locus YOR270C, strain vph1, stronger effect = lower value 1.03 | S. cerevisiae deletion strains, locus YOR290C, strain snf2, stronger effect = lower value 1.03 | S. cerevisiae deletion strains, locus YOR316C, strain cot1, stronger effect = lower value 0.985 | S. cerevisiae deletion strains, locus YPL051W, strain arl3, stronger effect = lower value 1.04 | S. cerevisiae deletion strains, locus YPL055C, strain LGE1, stronger effect = lower value 1.05 | S. cerevisiae deletion strains, locus YPL078C, strain atp4, stronger effect = lower value 1.06 | S. cerevisiae deletion strains, locus YPL106C, strain sse1, stronger effect = lower value 1.03 | S. cerevisiae deletion strains, locus YPL240C, strain hsp82, stronger effect = lower value 1 | S. cerevisiae deletion strains, locus YPL241C, strain CIN2, stronger effect = lower value 1 | S. cerevisiae deletion strains, locus YPL256C, strain CLN2, stronger effect = lower value 0.982 | S. cerevisiae deletion strains, locus YPR119W, strain clb2, stronger effect = lower value 0.99 | S. cerevisiae deletion strains, locus YPR141C, strain kar3, stronger effect = lower value 1.01 | S. cerevisiae deletion strains, locus YPR163C, strain tif3, stronger effect = lower value 0.989 | S. cerevisiae deletion strains, locus YPR167C, strain met16, stronger effect = lower value 1 | S. cerevisiae deletion strains, strain wtn01, stronger effect = lower value 1.03 | S. cerevisiae strains, strain wild type, stronger effect = lower value 1

— PubChem BioAssay AID1159580 (chemical genetic matrix, 2015)
